TcdB GH inh: TcdB glycohydrolase inhibition; P18177; TcdB glycohydrolase enzymatic assay, plate reader; inhibition, % at 9.99 µM; hit rate 0.24% among 350,000; AID 652162; in the data active = inhibition above about 10%
Target sequence (P18177 whole entry, looked up): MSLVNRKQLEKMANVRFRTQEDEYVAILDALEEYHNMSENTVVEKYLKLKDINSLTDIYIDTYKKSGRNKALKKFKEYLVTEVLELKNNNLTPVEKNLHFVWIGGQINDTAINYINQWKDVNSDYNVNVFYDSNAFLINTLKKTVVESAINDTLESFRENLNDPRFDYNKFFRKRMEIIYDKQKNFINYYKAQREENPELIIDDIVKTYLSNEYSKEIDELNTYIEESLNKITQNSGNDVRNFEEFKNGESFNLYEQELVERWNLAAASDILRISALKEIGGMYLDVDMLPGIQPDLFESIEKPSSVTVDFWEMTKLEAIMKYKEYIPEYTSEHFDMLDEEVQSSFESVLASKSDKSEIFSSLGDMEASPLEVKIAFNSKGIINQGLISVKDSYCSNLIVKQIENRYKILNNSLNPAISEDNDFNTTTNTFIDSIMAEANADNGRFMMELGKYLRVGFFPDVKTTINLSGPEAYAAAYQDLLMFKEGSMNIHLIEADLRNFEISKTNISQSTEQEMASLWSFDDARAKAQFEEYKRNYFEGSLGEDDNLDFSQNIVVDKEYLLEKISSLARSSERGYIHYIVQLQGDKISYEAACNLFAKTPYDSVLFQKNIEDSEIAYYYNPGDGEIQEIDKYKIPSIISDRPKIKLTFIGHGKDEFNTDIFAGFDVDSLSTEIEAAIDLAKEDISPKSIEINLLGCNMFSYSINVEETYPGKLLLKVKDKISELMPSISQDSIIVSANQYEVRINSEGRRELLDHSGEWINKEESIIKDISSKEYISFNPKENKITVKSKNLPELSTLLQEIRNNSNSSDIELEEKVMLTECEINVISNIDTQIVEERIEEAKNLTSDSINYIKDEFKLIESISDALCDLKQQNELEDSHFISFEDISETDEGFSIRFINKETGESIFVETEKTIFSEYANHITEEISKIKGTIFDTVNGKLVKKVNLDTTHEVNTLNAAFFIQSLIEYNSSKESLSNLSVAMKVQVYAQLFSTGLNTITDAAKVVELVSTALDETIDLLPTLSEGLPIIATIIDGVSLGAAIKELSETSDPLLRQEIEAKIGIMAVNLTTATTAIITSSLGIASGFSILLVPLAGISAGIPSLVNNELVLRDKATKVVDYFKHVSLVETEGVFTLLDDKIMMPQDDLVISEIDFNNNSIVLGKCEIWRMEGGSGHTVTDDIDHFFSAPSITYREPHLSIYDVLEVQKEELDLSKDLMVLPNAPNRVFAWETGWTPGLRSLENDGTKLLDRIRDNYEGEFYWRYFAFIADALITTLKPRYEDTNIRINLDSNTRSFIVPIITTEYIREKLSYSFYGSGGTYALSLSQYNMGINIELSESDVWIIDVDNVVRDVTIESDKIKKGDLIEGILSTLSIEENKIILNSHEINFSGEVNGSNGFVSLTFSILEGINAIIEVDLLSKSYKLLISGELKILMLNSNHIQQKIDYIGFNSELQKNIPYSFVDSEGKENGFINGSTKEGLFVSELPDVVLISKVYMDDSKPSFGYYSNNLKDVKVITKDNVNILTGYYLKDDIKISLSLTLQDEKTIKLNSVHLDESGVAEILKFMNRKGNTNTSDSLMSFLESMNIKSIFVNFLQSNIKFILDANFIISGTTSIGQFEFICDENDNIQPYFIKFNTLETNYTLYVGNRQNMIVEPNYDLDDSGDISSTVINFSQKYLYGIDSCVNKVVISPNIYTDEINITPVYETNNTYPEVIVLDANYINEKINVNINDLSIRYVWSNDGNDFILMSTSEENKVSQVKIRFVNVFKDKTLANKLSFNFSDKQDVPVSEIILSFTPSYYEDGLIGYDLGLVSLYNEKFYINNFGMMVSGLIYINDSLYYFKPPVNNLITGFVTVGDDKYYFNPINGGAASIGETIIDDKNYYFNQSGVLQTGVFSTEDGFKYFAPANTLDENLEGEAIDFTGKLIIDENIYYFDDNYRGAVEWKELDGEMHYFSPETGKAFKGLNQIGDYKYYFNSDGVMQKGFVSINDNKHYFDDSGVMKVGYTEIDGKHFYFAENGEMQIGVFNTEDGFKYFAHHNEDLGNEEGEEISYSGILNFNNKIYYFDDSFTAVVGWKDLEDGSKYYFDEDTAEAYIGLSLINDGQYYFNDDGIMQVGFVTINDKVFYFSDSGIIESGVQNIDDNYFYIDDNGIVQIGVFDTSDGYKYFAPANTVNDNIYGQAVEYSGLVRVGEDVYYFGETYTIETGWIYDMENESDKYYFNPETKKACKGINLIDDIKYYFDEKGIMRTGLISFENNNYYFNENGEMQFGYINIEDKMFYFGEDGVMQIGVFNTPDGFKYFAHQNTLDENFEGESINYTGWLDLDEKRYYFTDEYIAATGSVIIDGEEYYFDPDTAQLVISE
Mtb UGM inh: inhibitors of M. tuberculosis UDP-galactopyranose mutase | P9WIQ1 | purified UGM, fluorescence polarization probe displacement | inhibition, % at 10 µM | hit rate 0.06% among 320,000; in the data active = inhibition above about 10%, passing the limit was not always enough
PrP UTR inh: suppresses PrP 5' UTR mRNA reporter expression | AID 488862 | hit rate 0.35% among 340,000 | cell-based PrP 5' UTR mRNA reporter, plate reader | inhibition, % (concentration not given with the values); in the data active = inhibition above about 52%
BH1578 lux ind: induces V. cholerae light production without autoinducers | activation, % at 18.7 µM | hit rate 0.16% among 350,000 | V. cholerae BH1578 lux reporter, luminescence, 6 h | AID 588436; in the data active = activation mostly above about 9.7%, no sharp cut-off
Yp Topo-I inh: inhibitors of Yersinia pestis topoisomerase I. Y. pestis Topo-I cleavage product accumulation, plate reader. activity, % at 10 µM. hit rate 0.064% among 360,000; in the data active = activity above about 50%, passing the limit was not always enough
Numbers stand for hits; n = inactive; x = no result shown. An excerpt weighted towards active compounds, which were near 0.65% of everything screened.

SMILES | TcdB GH inh | Mtb UGM inh | PrP UTR inh | BH1578 lux ind | Yp Topo-I inh
CC(Oc1ccc(F)cc1)C(=O)Nc1ccccc1N1CCCCC1 (stereo not given) | n | n | n | n | 65
CCCCC/C=C/C1=CC(=O)C[C@H](c2ccc3c(c2)OCO3)C1 | n | n | n | n | 63
Oc1ccc(-c2nccs2)cc1 | 21 | x | n | n | n
COC(=O)C1=C(C(=O)OC)SC2(S1)C(C(=O)OC)=C(C(=O)OC)SC1=C2c2cc(C)cc(C)c2NC1(C)C | x | n | n | n | n
COc1ccc(/C=C/c2nc3ccccc3n2C)cc1 | 13 | n | n | n | n
Cc1ccccc1NC(=O)C1CC(=O)N(c2ccc3c4c(cccc24)CC3)C1 (stereo not given) | x | n | n | 25 | n
Cn1c(=O)[nH]c(=O)c2c1nc(N1CCCCCC1)n2Cc1cccc2ccccc12 | x | n | n | n | 63
CO[C@H]1CC[C@H]2CCN(C)C(=O)C[C@@H](c3ccccc3)CN(C)C(=O)c3cc(C#N)ccc3OC[C@H]1O2 | n | x | x | x | x
O=C(C[C@H]1C[C@H]2c3cc(NC(=O)c4ccc5c(c4)OCO5)ccc3O[C@H]2[C@@H](CO)O1)NC1CCCCC1 | n | x | x | x | x
O=[N+]([O-])c1cc(Br)ccc1NS(=O)(=O)c1ccccc1 | 19 | x | n | n | n
C[C@H]1CN([C@@H](C)CO)C(=O)c2cc(NC(=O)Cc3cn(C)c4ccccc34)ccc2O[C@@H]1CN(C)Cc1ccc(Oc2ccccc2)cc1 | n | x | x | x | x
N/C(=N\N=C\c1ccc(O)c(O)c1)c1nonc1N | n | n | n | n | n
Cc1cccc(NC(=O)CCOc2ccccc2)c1C | n | n | n | n | n
Cc1cc(C)c(NS(=O)(=O)c2cccc3cccnc23)c(C)c1 | 14 | n | n | n | n
CNC(=O)C1Cc2c(-c3ccccc3Oc3ccccc3)ccnc2O1 (stereo not given) | 13 | x | x | n | n
COc1cc2[nH]c(=S)n(-c3ccccc3)c(=O)c2cc1OC | n | n | n | n | n
COCC#Cc1ccc2c(c1)O[C@H](CN(C)S(=O)(=O)c1ccc(F)cc1)[C@@H](C)CN([C@@H](C)CO)S2(=O)=O | n | x | x | x | x
Cc1cc(O)ccc1N=Cc1c(C(F)(F)F)[nH][nH]c1=O | 15 | n | n | n | n
CN1/C(=C\C=O)C(C)(C)c2ccccc21 | n | n | n | n | n
COc1ccc(OCc2cc(-c3ccc(Cl)cc3)no2)cc1 | 19 | n | n | n | n
COc1ccc(C2C=C(c3ccccc3)Nc3nc(CCCO)nn32)cc1 (stereo not given) | x | n | x | x | x
CO[C@@H]1CN(C)C(=O)c2cc(NS(=O)(=O)c3ccccc3C)ccc2OC[C@@H](C)NC[C@H]1C | n | x | x | x | x
CO[C@@H]1CN(C)C(=O)c2cc(NC(C)=O)ccc2OC[C@H](C)NC[C@@H]1C | n | x | x | x | x
CNc1nc(C23CC4CC(CC(C4)C2)C3)cs1 | 12 | n | n | n | n
O=C1CCCC2=C1Sc1ccccc1N2 | 10 | n | n | n | n
SMILES | TcdB GH inh | Mtb UGM inh | PrP UTR inh | BH1578 lux ind | Yp Topo-I inh
CC(=O)Nc1cccc2c1C(=O)N(c1ccc(C)cc1)C2=O | x | n | n | 17 | n
CC(C)OC(=O)C1C2C=CC3(CN(CC4CCCO4)C(=O)C13)O2 (stereo not given) | x | n | n | 21 | n
CO[C@@H]1CN(C)C(=O)c2cc(NC(=O)C3CCCC3)ccc2OC[C@@H](C)N(Cc2nccs2)C[C@H]1C | n | x | x | x | x
OCC1=C[C@@H](O)C2C=CO[C@@H](O[C@@H]3O[C@H](CO)[C@@H](O)[C@H](O)[C@H]3O)C12 (stereo not given in full) | n | n | n | n | n
CC1=C(C(=O)OCC2CCCO2)C(c2coc3ccccc3c2=O)C2=C(CCCC2=O)N1 (stereo not given) | 13 | n | n | n | n
COCCCNC1=C(Cl)C(=O)c2ccccc2C1=O | n | n | n | n | n
COc1cc(-c2cc(C(=O)Nc3c(Cl)cc(Cl)cc3Cl)c3ccccc3n2)cc(OC)c1OC | n | n | n | n | n
O=P(c1ccccc1)(c1ccccc1)c1nc(-c2ccccc2)oc1N1CCOCC1 | n | n | n | n | 58
CCN(CC1COc2ccccc2O1)C(=S)NCCCN(C)C (stereo not given) | n | n | n | n | n
Cc1c(N(C)C(=O)c2ccco2)c(=O)n(-c2ccccc2)n1C | x | n | n | n | n
CC(=NCCCN(C)C)C1=C(O)c2ccccc2C1=O | x | n | n | 17 | n
CO[C@@H]1CN(C)C(=O)c2cc(NS(C)(=O)=O)ccc2OC[C@@H](C)N(Cc2ccccc2)C[C@H]1C | n | x | x | x | x
Cc1[nH]nc2c1C1(CCOCC1)C(C#N)=C(N)O2 | n | n | n | n | n
CC(=O)OCCn1c2nc(=O)[nH]c(=O)c-2nc2cc(C)c(C)cc21 | n | 108 | n | n | n
CO[C@@H](CN(C)S(=O)(=O)c1ccc(F)cc1)[C@@H](C)CN(C(=O)Nc1ccccc1F)[C@H](C)CO | n | x | x | x | x
Cc1cc2nc3ccc(=[N+](C)C)cc-3sc2cc1N | x | x | n | n | 419
COCC(=O)N1CC[C@@H]2[C@H]1c1cc(-c3ccccc3)ccc1N(C)[C@@H]2CO | n | x | x | x | x
Cc1ccc(NC(=O)OC(C)N2CCCCC2)cc1NC(=O)OC(C)N1CCCCC1 (stereo not given) | 11 | x | n | n | n
C[C@H](CO)N1C[C@H](C)[C@H](CN(C)S(=O)(=O)c2ccc(Cl)cc2)Oc2ccc(N(C)C)cc2CC1=O | n | x | x | x | x
CO[C@@H]1CN(C)C(=O)c2cc(NC(=O)NC(C)C)ccc2OC[C@@H](C)N(S(C)(=O)=O)C[C@H]1C | 16 | x | x | x | x
COC(=O)C[C@@H]1CC[C@H]2[C@H](COc3ccc(NS(=O)(=O)c4cccc(F)c4)cc3C(=O)N2C)O1 | n | x | x | x | x
Cc1ccc(S(=O)(=O)Nc2cccnc2Oc2ccc(Cl)cc2)cc1 | 14 | n | n | n | n
Oc1c(Cl)cccc1Cc1cc(Cl)cc(Cl)c1O | n | x | n | n | n
COc1ccc(-n2c(C)ccc2-c2ccccc2)cn1 | n | 58 | n | n | n
Cc1noc(C)c1S(=O)(=O)Nc1ccc2c(c1)C(=O)N([C@@H](C)CO)C[C@H](C)[C@H](CN(C)C(=O)NC1CCCCC1)OCCCC[C@@H](C)O2 | n | x | x | x | x
SMILES | TcdB GH inh | Mtb UGM inh | PrP UTR inh | BH1578 lux ind | Yp Topo-I inh
COC(=O)[C@H]1[C@H](CO)[C@H]2Cn3c(ccc(C4=CCCC4)c3=O)[C@H]2N1C(=O)C1CC1 | n | x | x | x | x
COc1ccc(C#Cc2ccc([C@H]3[C@H]4CN(C(=O)c5ccncc5)CCCCN4[C@H]3CO)cc2)cc1 | n | x | x | x | x
O=C(C[C@H]1C=C[C@H](NS(=O)(=O)c2ccc(F)cc2)[C@@H](CO)O1)NCCN1CCCCC1 | n | x | x | x | x
CC(Sc1nc2ccccc2n1C)C(=O)Nc1ccc(N2CCOCC2)cc1 (stereo not given) | 13 | n | n | n | n
COc1ccc(CN2CCN(C(=O)C3CC(=O)N(C4CCCCCC4)C3)CC2)c(OC)c1OC (stereo not given) | x | n | n | n | 74
CCCSc1nc2c([nH]1)c(=O)n(C)c(=S)n2C | 10 | x | n | n | n
COc1cc(/C=N/n2c(C)nnc2C)cc(OC)c1OC | x | n | n | n | n
Cc1noc(C)c1S(=O)(=O)Nc1ccc2c(c1)C(=O)N([C@@H](C)CO)C[C@@H](C)[C@H](CN(C)C(=O)Nc1ccc3c(c1)OCO3)OCCCC[C@H](C)O2 | n | x | x | x | x
CCN1C(=O)/C(=C/C=C2/Sc3ccccc3N2CCO)SC1=S | n | n | n | 236 | n

Screening data as filed in PubChem.
